About 83,000 compounds went through this panel and 20% of them were active in at least one assay; those are over-represented in the sample as a whole.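 96-well plates, one dose, 48 hours. Percent growth reported; active if below 10.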 Unmarked numbers belong to inactive results. Activity calls are given as the source filed them.
Assays:
Experiment in all cases: NCI-60 one-dose screen, 48 h (100 = growth as untreated, 0 = no growth, -100 = all killed)
Conditions in all cases: 10 µM unless noted
SR leukemia = system: SR leukemia
RPMI-8226 leukemia = system: RPMI-8226 leukemia
OVCAR-8 ovarian = system: OVCAR-8 ovarian
OVCAR-5 ovarian = system: OVCAR-5 ovarian
OVCAR-4 ovarian = system: OVCAR-4 ovarian
SK-OV-3 ovarian = system: SK-OV-3 ovarian
IGROV1 ovarian = system: IGROV1 ovarian
OVCAR-3 ovarian = system: OVCAR-3 ovarian
HS 578T breast = system: HS 578T breast
NCI/ADR-RES ovarian = system: NCI/ADR-RES ovarian
T-47D breast = system: T-47D breast
BT-549 breast = system: BT-549 breast
MDA-MB-435 melanoma = system: MDA-MB-435 melanoma
SW-620 colon = system: SW-620 colon
MCF7 breast = system: MCF7 breast
HCT-116 colon = system: HCT-116 colon
HCC-2998 colon = system: HCC-2998 colon
KM12 colon = system: KM12 colon

Structure (SMILES) | growth (SR leukemia) | growth (RPMI-8226 leukemia) | growth (OVCAR-8 ovarian) | growth (OVCAR-5 ovarian) | growth (OVCAR-4 ovarian) | growth (SK-OV-3 ovarian) | growth (IGROV1 ovarian) | growth (OVCAR-3 ovarian) | growth (HS 578T breast) | growth (NCI/ADR-RES ovarian) | growth (T-47D breast) | growth (BT-549 breast) | growth (MDA-MB-435 melanoma) | growth (SW-620 colon) | growth (MCF7 breast) | growth (HCT-116 colon) | growth (HCC-2998 colon) | growth (KM12 colon)
Cn1cc(-c2nc(-c3c[nH]c4ccncc34)cs2)c2cc(Br)ccc21 | -23.6% (active) | -38% (active) | -53.2% (active) | -94.1% (active) | -71% (active) | 40.8% | -82.8% (active) | -92.5% (active) | -44% (active) | -57.6% (active) | -54.1% (active) | 84.2% | -81.4% (active) | -71.8% (active) | -72.4% (active) | -89.7% (active) | -68.9% (active) | -83.8% (active)
CO[C@H](C(=O)[C@@H](O)[C@@H](C)O)[C@@H]1Cc2cc3cc(O[C@H]4C[C@@H](O[C@H]5C[C@@H](O)[C@H](O)C(C)O5)[C@H](O)C(C)O4)c(C)c(O)c3c(O)c2C(=O)[C@H]1O[C@H]1C[C@@H](O[C@H]2C[C@@H](O[C@H]3C[C@@H](OC)[C@H](O)C(C)O3)[C@@H](O)C(C)O2)C(O)(O)C(C)O1 (some centres not stated) | 13.5% | 9.26% (active) | 9.53% (active) | 14.5% | 21.7% | 14.6% | 22.3% | 9.32% (active) | 25.3% | 87.3% | 0.438% (active) | -20.1% (active) | -30.5% (active) | 22% | 4.2% (active) | 6.1% (active) | -13.7% (active) | 9.69% (active)
COc1ccc(C2=C/C(=C\c3ccc(Cl)cc3)C(=O)N2/N=C/c2ccc(Cl)cc2)cc1 | 88.3% | 101% | 83.5% | 103% | 79.2% | 88.6% | 91.2% | 99.6% | 91.4% | 104% | 82.1% | 101% | 104% | 98.9% | 84.5% | 109% | 108% | 90.2%
N#C/C(=C\c1ccc(Br)cc1)c1cc2ccccc2[nH]1 | 81.2% | 78.9% | 96.8% | 93.9% | 112% | 81% | 91.4% | 107% | 98.4% | 98.7% | 74.7% | 97% | 99.1% | 93.4% | 62.2% | 84.7% | 101% | 90.7%
COc1cccc(/C=C/C(=O)c2cc3c(N)c(C(=O)Nc4cccc(Cl)c4C)sc3nc2C)c1 | 7.93% (active) | -32.6% (active) | -33.4% (active) | 7.92% (active) | 38.1% | 14.7% | -18.7% (active) | -60.5% (active) | 4.67% (active) | -3.64% (active) | 9.1% (active) | -22.3% (active) | -20.4% (active) | -28.7% (active) | 3.5% (active) | -34.2% (active) | – | -19.6% (active)
Cn1ncc2ccc(-c3nc(-c4ccccc4)[nH]c3-c3n[nH]c(=O)n3C3CC3)cc21 | 82.9% | 94% | 99% | 98% | 93.6% | 94.5% | 111% | 107% | 100% | 107% | 82.7% | 106% | 100% | 100% | 90.2% | 86.3% | 103% | 99.2%
N=C(N)c1ccc(-c2ccc(-c3ccc(Cl)cc3)o2)o1 | -28.8% (active) | -6.54% (active) | -55.4% (active) | 3.3% (active) | 46.2% | 81.2% | 37.7% | -86.1% (active) | 78.6% | -50.6% (active) | 26.5% | 93.1% | -89.1% (active) | -69.7% (active) | -70.9% (active) | -76.1% (active) | – | -84.9% (active)
COc1ccc(OC)c(Nc2nnc(-c3ccc(Cl)cc3)o2)c1 | 79.7% | 90.4% | 85.5% | 82.4% | 10.5% | 90.7% | 81.1% | 31.8% | 51.4% | 71.9% | 59.9% | 81.9% | 84.6% | 86.2% | 91.6% | 31.1% | 104% | 66.4%

Reference: PubChem BioAssay (NCI)
